Compounds with a hit are over-represented: about 1.8% of the library has one in this group of screens.
p53ts 32C kill = qHTS Screen for Compounds that Selectively Target Cancer Cells with p53 Mutations: Cytotoxicity of p53ts Cells at the Permissive Temperature | H1299-p53A138V at 32C, ATP luminescence viability, 24 h | Potency, µM (series often up to 46.1 µM), for the others: at the highest dose activity change, negative = cytotoxicity, actives largely listed as cytotoxic | 130,000 tested, 0.93% active;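 also: 0% = DMSO and -100% = full killing by reference compound; nearly all actives have a fitted effect of over 55% in size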
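Cells: H1299 p53ts (A138V), 600/well, pre-incubated 16–30 h at 37C. Cpd up to 46 uM, 24 h, 32C. Readout: ATPlite luminescence, 20 min RT. Normalization: DMSO vs tamoxifen 100 uM. AC50 by Hill equation.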
p53ts 39C kill = qHTS Screen for Compounds that Selectively Target Cancer Cells with p53 Mutations: Cytotoxicity of p53ts Cells at the Nonpermissive Temperature | H1299-p53A138V viability at 39C, ATP luminescence, 24 h | Potency, µM (top dose mostly 46.1 µM), inactives show at the highest dose activity change, negative = cell killing, hits mostly cytotoxic | 130,000 tested, 1.5% active; also: % is scaled to controls: 0 for no effect and ±100 for the full control effect; nearly all actives have a fitted effect of over 55% in size
Peg3 imprint = qHTS Assay for Compounds that Induce Erasure of Genomic Imprints; mouse ES Peg3-LacZ reporter, beta-gal luminescence, 40 h; Potency, µM (series often up to 60.7 µM), for the others: at the top dose activity change, positive = activation, usual class: activators; 110,000 tested, 0.02% active
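Readout: BetaGlo luminescence (5 min, room temp) for LacZ from the normally silent maternal Peg3 allele in female Peg3LacZ-Neo ES cells. Cells 300/well, 40 h, 37C, 5% CO2. Data normalized per plate to negative controls.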
IkB signaling = IkB Signaling; Potency, µM (doses to about 57.1 µM), without a hit: at the top dose IkBa stabilization activation; 110,000 tested, 0.04% active; AID 445, 2006; ABC-DLBCL IkBa-CBG/CBR dual luciferase ratio, 4 h; response scale: scaled: untreated 0%, proteasome inhibitor 100%; active = well fitted curve in the direction sought with a large enough effect in the signal ratio, not every such curve was filed as active; inconclusive = small, poorly fitted or top-dose-only effect, or a change in a side signal; the % refers to the signal ratio;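 also: the direction sought is a rising ratio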
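Curves were fitted separately to fusion (green), unfused (red) and ratio luminescence, then classed by r2, magnitude and activity. Cells: OCI-Ly3, 4 h compound plus doxycycline at 37C; 10 uM MG-132 defined full response.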
* = called active by the depositor; ? = inconclusive; nt = not tested or not shown; [ ] = another dose, or the depositor's remark. Unless noted, calls follow the shape of the dose curve; as a rule, active = well fitted curve in the direction sought with a large enough effect; inconclusive = small, poorly fitted or top-dose-only effect, or another doubt; inactive = no such curve, though single readings can be large; an effect the other way counts as inactive or inconclusive. Potency is read from the fitted curve at half-maximal effect.

SMILES	p53ts 32C kill	p53ts 39C kill	Peg3 imprint	IkB signaling
CCOc1ccc(/C=C/C(=O)c2cccs2)cc1	25.1µM*	-12.2%	-45.1%	nt
COc1ccc(Cl)cc1NC(=O)CSc1nnc2[nH]c(=O)cc(-c3ccccc3)n12	?	3.16µM*	-4.1%[10.9 µM]	?
Cc1ccc(Cl)cc1NS(=O)(=O)c1ccc2oc(=O)c3ncn(C)c3c2c1	?	20µM*	-4.1%[10.9 µM]	6.6%
O=C(Nc1ccc(NC(=O)c2ccco2)nc1)c1ccccn1	12.6µM*	12.6µM*	-90.0%	?
c1ccc(C(c2cccc3c2ccc2ccccc23)[C@H](c2ccccc2)c2cccc3c2ccc2ccccc23)cc1 (stereo partly drawn)	nt	nt	-3.5%[10.9 µM]	nt
CCOC(=O)c1cnc(-n2nc(C)cc2C)nc1N(C)C	3.16µM*	2µM*	-55.1%	-3.8%
CCc1cccc(C)c1NC(=O)c1cc(S(=O)(=O)N2CCN(c3ccccc3)CC2)ccc1F	15.6%	-18.4%	-11.8%[10.9 µM]	?
Fc1ccc(N2CCN(c3ncnc4c3nc3n4CCCC3)CC2)cc1	-1.2%	-9.8%	-13.9%[10.9 µM]	?
Cc1cc(Nc2ccc(N=Nc3ccc(O)c4ncccc34)cc2)nc(C)n1	-0.6%[9.22 µM]	-5.5%[9.22 µM]	-12.4%[10.9 µM]	9.7%[11.4 µM]
COc1ccc(NC(=O)CCCS(=O)(=O)c2nc(-c3ccc(OC)c(OC)c3)cc(C(F)(F)F)n2)cc1OC	?	2.51µM*	-33.5%[10.9 µM]	?
COc1cccc(NC(=O)c2oc3ccccc3c2NC(=O)C(C)(C)C)c1	5.0%	1.8%	-9.4%	?
CCCN(CCC)C(=O)Cn1c(=O)n(-c2ccc(OC)cc2)c(=O)c2ccc(C(=O)NCc3ccc(C)cc3)cc21	16.4%	7.4%	-13.7%[10.9 µM]	0.7%
CCc1ccc2oc(-c3cc(N)ccc3Cl)nc2c1	?	10µM*	-75.5%	?
Cn1c(=O)n(C)c2cc(CNCc3ccccc3Cl)ccc21	-10.3%	-9.7%	-10.2%[10.9 µM]	-0.1%
Cc1cc(C)c(C#N)c(SCC(=O)Nc2ccccc2C(N)=O)n1	12.6µM*	2µM*	-1.9%	0.9%
COc1cc(NS(=O)(=O)c2cc(Br)cc3c2N(C(=O)C2CC2)CC3)cc(OC)c1	10µM*	12.6µM*	-24.4%[10.9 µM]	1.3%
c1cc2c(cc1C1CCCCC1)c1c3n2CCN[C@H]3CCC1	25.1µM*	10µM*	-22.4%	?
O=C(CC(Nc1ccc(Cl)cc1)C(=O)O)c1ccccc1 (stereo not drawn)	25.1µM*	?	nt	nt
COc1ccc(NC(=O)N2CCN(c3cc(-c4noc(C)n4)ccc3C)CC2)c(OC)c1	7.7%	-26.4%	-11.8%[10.9 µM]	0.8%
Cc1cc(C(=O)CN2C(=O)C3CC=CCC3C2=O)c(C)n1-c1ccccc1 (stereo not drawn)	10µM*	12.6µM*	-21.9%	2.7%
COc1cccc(-c2cc(C(F)(F)F)n3nc(N)nc3n2)c1	-5.1%	-9.0%	-11.4%	-1.6%
O=C(COc1ccc(F)cc1)Nc1ccc2nc(SCCOc3ccccc3)sc2c1	-5.3%	9.4%	-9.6%[10.9 µM]	-1.5%
OC[C@H]1O[C@@H](n2cnc3c(NCc4ccco4)ncnc32)[C@H](O)[C@@H]1O	15.8µM*	?	-7.4%	nt
CCc1ccc2c(c1)c(=O)c(C(=O)c1ccccc1)cn2CC(=O)Nc1ccc(C)c(Cl)c1	-22.5%	15.8µM*	-28.1%[10.9 µM]	?
CO[C@@H]1/C=C\O[C@]2(C)Oc3c(C)c(O)c4c(O)c(c(/C=N\N5CCN(C)CC5)c(O)c4c3C2=O)NC(=O)/C(C)=C\C=C/[C@H](C)[C@H](O)[C@H](C)[C@H](O)[C@H](C)[C@H](OC(C)=O)[C@@H]1C	nt	nt	nt	-0.6%[11.4 µM]
SMILES	p53ts 32C kill	p53ts 39C kill	Peg3 imprint	IkB signaling
Cc1ccc(-c2cc(C(=O)N3CCN(c4ccccc4)CC3)c3ccccc3n2)cc1C	12.6µM*	10µM*	4.6%[10.9 µM]	1.1%
Cc1ccccc1Nc1nn2c(=O)c3ccc(C(=O)NCc4ccccc4)cc3nc2s1	-27.9%	-4.2%	-16.7%[10.9 µM]	0.1%
C[C@@H]1CN(CCCn2c3ccccc3c3ccccc32)C[C@H](C)N1	16.5%	25.1µM*	-23.8%	?
CC(C)c1ccc(OC(=O)c2cc(-c3ccc4c(c3)OCCO4)on2)cc1	12.6µM*	20µM*	-18.7%[10.9 µM]	0.2%
CC(NC(=O)c1cc(-c2ccc(O)cc2)on1)c1ccccc1 (stereo not drawn)	0.2%	-11.1%	-15.5%	10.4%
COc1ccc(CNCCC(c2ccc3c(c2)OCO3)c2ccccc2OC)cc1 (stereo not drawn)	?	15.8µM*	-22.5%[10.9 µM]	?
CC(=O)NCCNc1ncnc2ccc(-c3c(C)noc3C)cc12	8.0%	-1.1%	-16.4%	4.8%[11.4 µM]
COc1ccccc1CN1CCC2(CC1)CCN(C(=O)c1cccc(F)c1)CC2	-12.0%	7.1%	nt	1.0%[11.4 µM]
CCN1CCN(Cc2ccc(NC(=O)Nc3ccccc3OC)cc2)CC1	7.94µM*	10µM*	2.3%	3.4%
